Measured values from PubChem BioAssay AID463117 (University of Pittsburgh Molecular Library Screening Center, 2010).
The other results are listed elsewhere or left out. Activity calls are given as the source filed them.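 How the source made its calls: active means mean protection from necroptosis of at least 50% over duplicate tests; inactive means mean protection below 50%.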

Assay: rescue of L929 cells from caspase-blocker death – duplicate runs, confirmation (AID 463117);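 further: 0% = cells with zVAD alone and 100% = vehicle cells without zVAD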
Settings: L929 zVAD-induced necroptosis rescue, ATP luminescence, 24 h; at 10 µM; active compounds read high

Compound | activation (protection from necroptosis)
CC(=O)c1ccc(S(=O)(=O)N2CCN(C(=O)/C=C/c3ccc4ccccc4n3)CC2)cc1 | 2.81% (inactive)
CC(=O)Nc1ccc(NC(=S)NC(=O)/C=C/c2ccccc2)cc1 | -0.0785% (inactive)
Cc1ccc(Nc2ccccc2N)cc1 | 5.52% (inactive)
COc1cc(N=Cc2c(O)[nH]c3ccccc23)cc(OC)c1OC | 72.9% (active)
C[C@@H]1C[C@@H]2O[C@H]2/C=C\C=C\C(=O)Cc2c(Cl)c(O)cc(O)c2C(=O)O1 | 76.5% (active)
COc1ccc2nc(NC(=O)NC3CCCCC3)sc2c1 | 37.5% (inactive)
CCn1c(SCCC(C)C)nnc1-c1c[nH]c2ccccc12 | 2.15% (inactive)
COc1ccc(N=Cc2c(O)[nH]c3ccccc23)cc1OC | 76% (active)
COc1ccc(-n2cnc3cc(C(=O)NC4CCCC4)ccc32)cc1 | 62% (active)
CC1CCCC(C)N1CCCNC(=O)c1cc2c(=O)n(C)c3ccccc3c2n1C (stereo unspecified) | 37.3% (inactive)
CCOC(=O)N1CCN(C(=O)CNC(=O)Cc2ccc(Cl)cc2)CC1 | 34.3% (inactive)
CC1CCCCC1NC(=O)/C(C#N)=C/C=C/c1ccccc1[N+](=O)[O-] (stereo unspecified) | 4.07% (inactive)
Cc1ccc(NC(=O)NC2CCCCC2)cc1S(=O)(=O)N1CCOCC1 | 2.38% (inactive)
Cc1[nH]c(=O)c(C(=O)/C=C/c2ccccc2)c2c1CCCC2 | 1.29% (inactive)
CCn1c(SCC(=O)Nc2nc3ccc(OC)cc3s2)nnc1-c1ccoc1C | 1.15% (inactive)
CC(=O)c1cc(C#N)c(SCC(=O)Nc2nccs2)nc1C | 0.793% (inactive)
